From the supplement of paper PMC7595190

Legend:
Assay in all cases: CellTox Green cytotoxicity fluorescence relative to DMSO vehicle (fold of vehicle RFU); higher = more cell death (loss of membrane integrity), active = 2 or more
CMK = system: CMK
How it was run: (§1)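 CellTox Green reagent was added when MV4-11, CMK and Kasumi-1 cells were seeded at 4.0 × 10^4 cells per well, and single compounds from the Selleckchem apoptosis library were added at final 0.01, 0.1 and 1 µM in DMSO (vehicle 0.1% DMSO). Fluorescence at Ex 485 nm and Em 520 nm was read after 24, 48 and 72 h at 37 °C, 5% CO2. The reported cytotoxicity corresponds to loss of membrane integrity, given as fold of the DMSO vehicle.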

Kasumi-1 = system: Kasumi-1
How it was run: as §1

MV4-11 = system: MV4-11
How it was run: as §1

Measured: CellTox Green cytotoxicity fluorescence

NS(=O)(=O)C#Cc1ccccc1 [Pifithrin-m]
inactive: CMK; 0.01 µM, 24 h 0.969 | CMK; 0.01 µM, 48 h 0.96 | CMK; 0.01 µM, 72 h 0.939 | CMK; 0.1 µM, 24 h 1.01 | CMK; 0.1 µM, 48 h 1 | CMK; 0.1 µM, 72 h 0.998 | CMK; 1 µM, 24 h 1 | CMK; 1 µM, 48 h 1.04 | CMK; 1 µM, 72 h 0.96 | Kasumi-1; 0.01 µM, 24 h 0.994 | Kasumi-1; 0.01 µM, 48 h 0.986 | Kasumi-1; 0.01 µM, 72 h 0.979 | Kasumi-1; 0.1 µM, 24 h 1 | Kasumi-1; 0.1 µM, 48 h 0.98 | Kasumi-1; 0.1 µM, 72 h 0.98 | Kasumi-1; 1 µM, 24 h 0.987 | Kasumi-1; 1 µM, 48 h 0.985 | Kasumi-1; 1 µM, 72 h 0.983

COc1nc(-c2ccc3c(c2)OCO3)n(-c2ccc(NC(=O)CSc3ccccc3)cc2)n1 [SecinH3]
inactive: CMK; 0.01 µM, 24 h 1.03 | CMK; 0.01 µM, 48 h 1.04 | CMK; 0.01 µM, 72 h 1.05 | CMK; 0.1 µM, 24 h 0.992 | CMK; 0.1 µM, 48 h 0.997 | CMK; 0.1 µM, 72 h 0.985 | CMK; 1 µM, 24 h 0.996 | CMK; 1 µM, 48 h 1.01 | CMK; 1 µM, 72 h 1.01 | Kasumi-1; 0.01 µM, 24 h 1.02 | Kasumi-1; 0.01 µM, 48 h 1.03 | Kasumi-1; 0.01 µM, 72 h 1.04 | Kasumi-1; 0.1 µM, 24 h 1.02 | Kasumi-1; 0.1 µM, 48 h 1.02 | Kasumi-1; 0.1 µM, 72 h 1.01 | Kasumi-1; 1 µM, 24 h 0.941 | Kasumi-1; 1 µM, 48 h 0.989 | Kasumi-1; 1 µM, 72 h 1.02 | MV4-11; 0.01 µM, 24 h 1.02 | MV4-11; 0.01 µM, 48 h 1.02 | MV4-11; 0.01 µM, 72 h 1.02 | MV4-11; 0.1 µM, 24 h 1.01 | MV4-11; 0.1 µM, 48 h 1.01 | MV4-11; 0.1 µM, 72 h 1 | MV4-11; 1 µM, 24 h 1 | MV4-11; 1 µM, 48 h 1.03 | MV4-11; 1 µM, 72 h 1.05

Cc1cccc(CC(=O)N2CCc3c2ccc(-c2cn(C)c4ncnc(N)c24)c3F)n1
inactive: CMK; 0.01 µM, 24 h 0.981 | CMK; 0.01 µM, 48 h 0.975 | CMK; 0.01 µM, 72 h 0.966 | CMK; 0.1 µM, 24 h 1 | CMK; 0.1 µM, 48 h 0.997 | CMK; 0.1 µM, 72 h 1 | CMK; 1 µM, 24 h 1 | CMK; 1 µM, 48 h 1.05 | CMK; 1 µM, 72 h 0.907 | Kasumi-1; 0.01 µM, 24 h 1.03 | Kasumi-1; 0.01 µM, 48 h 1.02 | Kasumi-1; 0.01 µM, 72 h 1.02 | Kasumi-1; 0.1 µM, 24 h 1.01 | Kasumi-1; 0.1 µM, 48 h 1.02 | Kasumi-1; 0.1 µM, 72 h 1.04 | Kasumi-1; 1 µM, 24 h 1.03 | Kasumi-1; 1 µM, 48 h 1.03 | Kasumi-1; 1 µM, 72 h 1.04

CCO[C@@H]1OC(=O)C[C@@H]1NC(=O)[C@@H]1CCCN1C(=O)[C@@H](NC(=O)c1ccc(N)c(Cl)c1)C(C)(C)C
inactive: CMK; 0.01 µM, 24 h 0.989 | CMK; 0.01 µM, 48 h 0.988 | CMK; 0.01 µM, 72 h 1 | CMK; 0.1 µM, 24 h 0.971 | CMK; 0.1 µM, 48 h 0.981 | CMK; 0.1 µM, 72 h 0.995 | CMK; 1 µM, 24 h 0.96 | CMK; 1 µM, 48 h 0.975 | CMK; 1 µM, 72 h 1.03 | Kasumi-1; 0.01 µM, 24 h 0.954 | Kasumi-1; 0.01 µM, 48 h 0.953 | Kasumi-1; 0.01 µM, 72 h 0.948 | Kasumi-1; 0.1 µM, 24 h 0.98 | Kasumi-1; 0.1 µM, 48 h 0.961 | Kasumi-1; 0.1 µM, 72 h 0.948 | Kasumi-1; 1 µM, 24 h 0.997 | Kasumi-1; 1 µM, 48 h 1.02 | Kasumi-1; 1 µM, 72 h 1.03 | MV4-11; 0.01 µM, 24 h 0.972 | MV4-11; 0.01 µM, 48 h 0.981 | MV4-11; 0.01 µM, 72 h 0.987 | MV4-11; 0.1 µM, 24 h 0.995 | MV4-11; 0.1 µM, 48 h 0.989 | MV4-11; 0.1 µM, 72 h 0.996 | MV4-11; 1 µM, 24 h 1 | MV4-11; 1 µM, 48 h 1 | MV4-11; 1 µM, 72 h 1.01

COc1cc(C(=O)O)ccc1NC(=O)[C@@H]1N[C@@H](CC(C)(C)C)[C@](C#N)(c2ccc(Cl)cc2F)[C@H]1c1cccc(Cl)c1F [Idasanutlin]
inactive: CMK; 0.01 µM, 24 h 0.938 | CMK; 0.01 µM, 48 h 0.944 | CMK; 0.01 µM, 72 h 0.96 | CMK; 0.1 µM, 24 h 0.943 | CMK; 0.1 µM, 48 h 0.953 | CMK; 0.1 µM, 72 h 1.01 | CMK; 1 µM, 24 h 0.963 | CMK; 1 µM, 48 h 1.01 | CMK; 1 µM, 72 h 0.933 | Kasumi-1; 0.01 µM, 24 h 1.01 | Kasumi-1; 0.01 µM, 48 h 0.971 | Kasumi-1; 0.01 µM, 72 h 0.962 | Kasumi-1; 0.1 µM, 24 h 0.966 | Kasumi-1; 0.1 µM, 48 h 0.949 | Kasumi-1; 0.1 µM, 72 h 0.947 | Kasumi-1; 1 µM, 24 h 1.01 | Kasumi-1; 1 µM, 48 h 1.03 | Kasumi-1; 1 µM, 72 h 1.03

COc1ccc(C2=N[C@@H](c3ccc(Cl)cc3)[C@@H](c3ccc(Cl)cc3)N2C(=O)N2CCNC(=O)C2)c(OC(C)C)c1 [Nutlin-3]
inactive: CMK; 0.01 µM, 24 h 0.981 | CMK; 0.01 µM, 48 h 0.982 | CMK; 0.01 µM, 72 h 0.971 | CMK; 0.1 µM, 24 h 1 | CMK; 0.1 µM, 48 h 1.01 | CMK; 0.1 µM, 72 h 1.03 | CMK; 1 µM, 24 h 1.02 | CMK; 1 µM, 48 h 1.01 | CMK; 1 µM, 72 h 1.03 | Kasumi-1; 0.01 µM, 24 h 1.02 | Kasumi-1; 0.01 µM, 48 h 1.01 | Kasumi-1; 0.01 µM, 72 h 0.998 | Kasumi-1; 0.1 µM, 24 h 0.977 | Kasumi-1; 0.1 µM, 48 h 0.977 | Kasumi-1; 0.1 µM, 72 h 0.959 | Kasumi-1; 1 µM, 24 h 1.01 | Kasumi-1; 1 µM, 48 h 1.01 | Kasumi-1; 1 µM, 72 h 1.05

Nc1cccc2c1CN(C1CCC(=O)NC1=O)C2=O (centres undefined) [Lenalidomide]
inactive: CMK; 0.01 µM, 24 h 0.938 | CMK; 0.01 µM, 48 h 0.942 | CMK; 0.01 µM, 72 h 0.905 | CMK; 0.1 µM, 24 h 0.932 | CMK; 0.1 µM, 48 h 0.929 | CMK; 0.1 µM, 72 h 0.898 | CMK; 1 µM, 24 h 0.948 | CMK; 1 µM, 48 h 0.969 | CMK; 1 µM, 72 h 0.783 | Kasumi-1; 0.01 µM, 24 h 0.986 | Kasumi-1; 0.01 µM, 48 h 0.897 | Kasumi-1; 0.01 µM, 72 h 0.88 | Kasumi-1; 0.1 µM, 24 h 0.951 | Kasumi-1; 0.1 µM, 48 h 0.933 | Kasumi-1; 0.1 µM, 72 h 0.915 | Kasumi-1; 1 µM, 24 h 0.986 | Kasumi-1; 1 µM, 48 h 1 | Kasumi-1; 1 µM, 72 h 0.982
